Laboratory results published in the supplement of paper PMC7411054.
Counter-ions that a name gives are not always drawn.

Legend:
Details in all cases: treatment time: 24 h
A549-ACTB-RAB5A [1] = assay: lowest phenotypically active concentration; higher = less potent
Outline: (§1)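 After 24 h at 0.3, 1, 3 or 9 µM, with four wells per treatment, fifteen gene-edited A549, HepG2 and WPMY1 reporter lines carrying BFP, GFP and RFP/FusionRed were imaged live. Each well's live-cell features were expressed relative to solvent control wells. Deviation required ≥3 of 4 wells past the 95th percentile of control Euclidean distances, and reproducibility a median replicate Pearson correlation over the 95th percentile of non-replicates. Phenotypic activity rested on both.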

A549-GM130-SQSTM1 [2] = assay: as above
Outline: as §1

A549-TUBA1B-RELA [3] = assay: as above
Outline: as §1

HepG2-ACTB-RAB5A [4] = assay: as above
Outline: as §1

WPMY1-GM130-SQSTM1 [5] = assay: as above
Outline: as §1

A549-ACTB-RAB5A [6] = assay: phenotypically active (imaging signature differs from DMSO and reproducible) at any of 0.3-9 uM (binary (1 = active, 0 = inactive)); higher = active
Outline: as §1

A549-CANX-COX4 = assay: as above
Outline: as §1

A549-GM130-SQSTM1 [7] = assay: as above
Outline: as §1

A549-TP53BP1-CLTA = assay: as above
Outline: as §1

A549-TUBA1B-RELA [8] = assay: as above
Outline: as §1

HepG2-ACTB-RAB5A [9] = assay: as above
Outline: as §1

HepG2-CANX-COX4 = assay: as above
Outline: as §1

HepG2-GM130-SQSTM1 = assay: as above
Outline: as §1

HepG2-TP53BP1-CLTA = assay: as above
Outline: as §1

HepG2-TUBA1B-RELA = assay: as above
Outline: as §1

WPMY1-ACTB-RAB5A = assay: as above
Outline: as §1

WPMY1-CANX-COX4 = assay: as above
Outline: as §1

WPMY1-GM130-SQSTM1 [10] = assay: as above
Outline: as §1

WPMY1-TP53BP1-CLTA = assay: as above
Outline: as §1

WPMY1-TUBA1B-RELA = assay: as above
Outline: as §1

SMILES | lowest phenotypically active concentration (A549-ACTB-RAB5A [1]) | lowest phenotypically active concentration (A549-GM130-SQSTM1 [2]) | lowest phenotypically active concentration (A549-TUBA1B-RELA [3]) | lowest phenotypically active concentration (HepG2-ACTB-RAB5A [4]) | lowest phenotypically active concentration (WPMY1-GM130-SQSTM1 [5]) | phenotypically active (A549-ACTB-RAB5A [6]) | phenotypically active (A549-CANX-COX4) | phenotypically active (A549-GM130-SQSTM1 [7]) | phenotypically active (A549-TP53BP1-CLTA) | phenotypically active (A549-TUBA1B-RELA [8]) | phenotypically active (HepG2-ACTB-RAB5A [9]) | phenotypically active (HepG2-CANX-COX4) | phenotypically active (HepG2-GM130-SQSTM1) | phenotypically active (HepG2-TP53BP1-CLTA) | phenotypically active (HepG2-TUBA1B-RELA) | phenotypically active (WPMY1-ACTB-RAB5A) | phenotypically active (WPMY1-CANX-COX4) | phenotypically active (WPMY1-GM130-SQSTM1 [10]) | phenotypically active (WPMY1-TP53BP1-CLTA) | phenotypically active (WPMY1-TUBA1B-RELA)
O[C@H](CNC[C@H](O)[C@@H]1CCc2cc(F)ccc2O1)[C@@H]1CCc2cc(F)ccc2O1 [nebivolol] | 3 µM | 3 µM | 3 µM | 3 µM | 9 µM | 1 (active) | 0 (inactive) | 1 (active) | 0 (inactive) | 1 (active) | 1 (active) | 0 (inactive) | 0 (inactive) | 1 (active) | 1 (active) | 1 (active) | 1 (active) | 1 (active) | 1 (active) | 1 (active)
O=C(Nc1ccncc1)c1cc([N+](=O)[O-])ccc1Cl | 3 µM | – | 9 µM | 9 µM | 9 µM | 1 (active) | 0 (inactive) | 0 (inactive) | 1 (active) | 1 (active) | 1 (active) | 1 (active) | 1 (active) | 1 (active) | 1 (active) | 0 (inactive) | 1 (active) | 1 (active) | 0 (inactive) | 1 (active)
CC[C@H](CO)Nc1nc(Nc2cccc(-c3ccccn3)c2)c2ncn(C(C)C)c2n1 [(R)-DRF053 dihydrochloride] | 9 µM | 9 µM | – | 9 µM | – | 1 (active) | 0 (inactive) | 1 (active) | 0 (inactive) | 0 (inactive) | 1 (active) | 0 (inactive) | 1 (active) | 1 (active) | 1 (active) | 0 (inactive) | 1 (active) | 0 (inactive) | 0 (inactive) | 1 (active)
O=c1cc(-c2ccccc2)oc2cc(O)cc(O)c12 [Chrysin] | 9 µM | 9 µM | – | – | – | 1 (active) | 0 (inactive) | 1 (active) | 0 (inactive) | 0 (inactive) | 0 (inactive) | 0 (inactive) | 0 (inactive) | 0 (inactive) | 0 (inactive) | 0 (inactive) | 1 (active) | 0 (inactive) | 1 (active) | 0 (inactive)
N#Cc1ccc2ncnc(NCCc3ccccc3)c2c1 [Senexin A] | 3 µM | 3 µM | – | – | – | 1 (active) | 0 (inactive) | 1 (active) | 0 (inactive) | 0 (inactive) | 0 (inactive) | 1 (active) | 0 (inactive) | 0 (inactive) | 0 (inactive) | 1 (active) | 1 (active) | 0 (inactive) | 0 (inactive) | 1 (active)
Cc1ccc(NC(=O)c2cccc(C(C)(C)C#N)c2)cc1Nc1ccc2ncn(C)c(=O)c2c1 | 1 µM | – | 9 µM | ≤ 0.3 µM | 3 µM | 1 (active) | 0 (inactive) | 0 (inactive) | 1 (active) | 1 (active) | 1 (active) | 1 (active) | 1 (active) | 1 (active) | 1 (active) | 1 (active) | 1 (active) | 1 (active) | 1 (active) | 0 (inactive)
COc1cc2nccc(Oc3ccc(NC(=O)C4(C(=O)Nc5ccc(F)cc5)CC4)cc3)c2cc1OC | 3 µM | 3 µM | ≤ 0.3 µM | – | – | 1 (active) | 0 (inactive) | 1 (active) | 0 (inactive) | 1 (active) | 0 (inactive) | 0 (inactive) | 0 (inactive) | 0 (inactive) | 0 (inactive) | 1 (active) | 0 (inactive) | 0 (inactive) | 0 (inactive) | 0 (inactive)
O=C(CCCCCCC(=O)NO)NO | 9 µM | – | – | 9 µM | – | 1 (active) | 0 (inactive) | 0 (inactive) | 0 (inactive) | 0 (inactive) | 1 (active) | 0 (inactive) | 0 (inactive) | 0 (inactive) | 0 (inactive) | 0 (inactive) | 0 (inactive) | 0 (inactive) | 0 (inactive) | 0 (inactive)
Cc1ccc(O)c([C@H](CCN(C(C)C)C(C)C)c2ccccc2)c1 [Tolterodine L-tartrate] | 9 µM | 9 µM | – | – | 9 µM | 1 (active) | 0 (inactive) | 1 (active) | 0 (inactive) | 0 (inactive) | 0 (inactive) | 0 (inactive) | 0 (inactive) | 0 (inactive) | 0 (inactive) | 0 (inactive) | 0 (inactive) | 1 (active) | 0 (inactive) | 0 (inactive)
CC(C)c1c(C(=O)Nc2ccccc2)c(-c2ccccc2)c(-c2ccc(F)cc2)n1CC[C@@H](O)C[C@@H](O)CC(=O)O [atorvastatin] | 3 µM | – | – | 3 µM | 3 µM | 1 (active) | 0 (inactive) | 0 (inactive) | 0 (inactive) | 0 (inactive) | 1 (active) | 1 (active) | 1 (active) | 1 (active) | 1 (active) | 1 (active) | 1 (active) | 1 (active) | 1 (active) | 1 (active)
Cc1ccc(S(=O)(=O)c2ccc([N+](=O)[O-])o2)cc1 | 3 µM | 3 µM | – | 9 µM | 3 µM | 1 (active) | 0 (inactive) | 1 (active) | 0 (inactive) | 0 (inactive) | 1 (active) | 0 (inactive) | 1 (active) | 0 (inactive) | 1 (active) | 1 (active) | 1 (active) | 1 (active) | 1 (active) | 1 (active)
